# Key:
# Test in all cases: growth inhibition (% activity, log2 RLU normalised to DMSO / staurosporine); higher = more growth inhibition
# Details in all cases: 33 µM
# DIPGX29 = system: DIPGX29 (H3.3 K27M diffuse intrinsic pontine glioma line)
# Procedure, shortened: (§1)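 The growth-inhibition value comes from CellTiter-Glo luminescence, log2-transformed, normalised per plate to % activity between solvent and positive control wells, and taken as the median over replicates. Treatment of pHGG cell lines and H9-derived neural stem cells with approved drugs was at a single final concentration of about 33 μM, in triplicate, for 7 days at 37 °C, 5% CO2.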
# DIPGX37 = system: DIPGX37 (H3.3 K27M diffuse intrinsic pontine glioma line)
# Procedure, shortened: as §1
# DIPGX7 = system: DIPGX7 (H3.3 K27M diffuse intrinsic pontine glioma line)
# Procedure, shortened: as §1
# DIPGX9 = system: DIPGX9 (diffuse intrinsic pontine glioma line)
# Procedure, shortened: as §1
# HGGX39 = system: HGGX39 (paediatric high-grade glioma line)
# Procedure, shortened: as §1
# HGGX6 = system: HGGX6 (H3.3 G34R paediatric high-grade glioma line)
# Procedure, shortened: as §1
# HNSC = system: HNSC
# Procedure, shortened: as §1
# SUDIPGIV = system: SUDIPGIV (diffuse intrinsic pontine glioma line)
# Procedure, shortened: as §1
# SUDIPGVI = system: SUDIPGVI (diffuse intrinsic pontine glioma line)
# Procedure, shortened: as §1
# SUDIPGXIII = system: SUDIPGXIII (diffuse intrinsic pontine glioma line)
# Procedure, shortened: as §1
Compound,growth inhibition (DIPGX29) [%],growth inhibition (DIPGX37) [%],growth inhibition (DIPGX7) [%],growth inhibition (DIPGX9) [%],growth inhibition (HGGX39) [%],growth inhibition (HGGX6) [%],growth inhibition (HNSC) [%],growth inhibition (SUDIPGIV) [%],growth inhibition (SUDIPGVI) [%],growth inhibition (SUDIPGXIII) [%]
Nc1ncn([C@H]2C[C@H](O)[C@@H](CO)O2)c(=O)n1,2.35,0.227,3.51,4.93,4.99,3.19,27.6,5.46,2.19,1.68
CCc1cccc2c3c([nH]c12)C(CC)(CC(=O)O)OCC3 (stereo not given),1.41,0.479,3.29,0.48,2.3,0.44,2.88,-3.78,1.87,1.77
CCOC(=O)n1ccn(C)c1=S,1.7,2.04,0.732,1.21,0.889,2.62,0.384,-0.192,2.2,-16.1
C=CC[N+]1([C@H]2C[C@H]3[C@@H]4CC[C@H]5C[C@H](O)[C@@H](N6CCOCC6)C[C@]5(C)[C@H]4CC[C@]3(C)[C@H]2OC(C)=O)CCCC1,-0.303,-0.692,1.36,0.151,4.24,1.87,2.05,-0.149,0.535,1.02
C[C@H](CS)C(=O)N1CCC[C@H]1C(=O)O,0.445,-0.171,1.27,1.57,1.84,-1.72,2.42,-0.14,-0.111,-0.989
CN1CCC(=C2c3ccccc3CC(=O)c3sccc32)CC1,-0.432,0.985,-0.625,0.0911,0.272,2.44,1.53,-1.24,0.438,0.861
C[C@@H]1C[C@H]2[C@@H]3CCC4=CC(=O)C=C[C@]4(C)[C@@]3(Cl)[C@@H](O)C[C@]2(C)[C@@]1(OC(=O)c1ccco1)C(=O)CCl,2.55,2.99,2.36,5.3,6.75,4.28,0.466,14.2,2.53,-3.14
CCC[C@H](NC(=O)[C@@H]1[C@H]2CCC[C@H]2CN1C(=O)[C@@H](NC(=O)[C@@H](NC(=O)c1cnccn1)C1CCCCC1)C(C)(C)C)C(=O)C(=O)NC1CC1,0.654,1.66,1.2,1.41,1.74,2.24,3.02,0.139,1.78,-0.0315
CC(=O)Oc1cc(C(F)(F)F)ccc1C(=O)O,-1.87,-1.02,-1.55,-0.552,-0.882,0.0377,-4.31,-2.59,-2.15,-2.75
Cc1cc(-n2c(=O)[nH]c(=O)n(C)c2=O)ccc1Oc1ccc(SC(F)(F)F)cc1,1.92,4.99,3.64,1.95,4.82,2.18,5.28,2.64,4.98,-0.649
NC(=O)c1cn(Cc2c(F)cccc2F)nn1,-1.15,-0.27,-2,-1.13,-1.24,-1.04,-2.69,-1.85,-0.117,0.834
O=C(O)c1cc(=O)c2c(OCC(O)COc3cccc4oc(C(=O)O)cc(=O)c34)cccc2o1,-1.5,1.34,-1.58,0.155,-0.164,1.99,-1.63,-0.417,-0.328,1.77
CCN1CCN(c2cc3c(cc2F)c(=O)c(C(=O)O)cn3C2CC2)CC1,-0.107,1.21,0.805,1.48,4.31,-0.135,1.17,1.5,1.16,-0.234
CN[C@@H]1[C@H](O[C@H]2[C@H](O[C@H]3[C@H](O)[C@@H](O)[C@H](N=C(N)N)[C@@H](O)[C@@H]3N=C(N)N)O[C@@H](C)[C@]2(O)C=O)O[C@@H](CO)[C@H](O)[C@H]1O,0.0944,-5.46,0.411,-1.2,0.505,-0.72,-0.954,-0.137,-0.665,0.85
CC(C)C(=O)Nc1ccc([N+](=O)[O-])c(C(F)(F)F)c1,1.6,2.28,2.18,2.7,11.9,0.873,6.29,5.63,3.39,2.07
CC1OC(n2cc(F)c(=O)[nH]c2=O)C(O)C1O (stereo not given),-0.415,1.44,-1.58,1.19,-0.346,1.76,-0.812,2.36,0.29,1.21
CN1CC2c3ccccc3Oc3ccc(Cl)cc3C2C1 (stereo not given),1.89,-5.66,0.982,0.366,5.72,0.239,2.74,2.1,-0.852,0.618
C[C@@H]1[C@H](O)[C@@H](C)/C=C/C=C/C=C/C=C/C=C/C=C/C=C/[C@H](O[C@@H]2O[C@H](C)[C@@H](O)[C@H](N)[C@@H]2O)C[C@@H]2O[C@](O)(C[C@@H](O)C[C@@H](O)[C@H](O)CC[C@@H](O)C[C@@H](O)CC(=O)O[C@H]1C)C[C@H](O)[C@H]2C(=O)O,1.5,0.689,0.985,2.51,1.45,3.13,2.79,-0.529,0.154,1.88
CCOC(=O)[C@H](CCc1ccccc1)N[C@@H](C)C(=O)N1CCC[C@H]1C(=O)O,1.73,-8.18,0.205,0.307,0.569,-0.623,1.11,-1.94,-1.02,-3.41
